Here are results for nine molecules from PubChem BioAssay (Tox21).

SMILES strings stand for the structures. Unmarked numbers belong to inactive results. Results filed as inconclusive are left out. Active and inactive are the calls of the source. Unless noted, calls follow the shape of the dose curve; as a rule, active = well fitted curve in the direction sought with a large enough effect in the repeat runs; inconclusive = weak or mixed curves; inactive = no such curve, though single readings can be large; an effect the other way counts as inactive or inconclusive.

A short description of assay [1]: Caspase-3/7 induction in CHO-K1 cells by small molecules, qHTS cell viability counter screen (AID 1346979). Also: nearly all actives have a fitted effect of over 35% in size. Also: potency is read from the fitted curve at half-maximal effect. The method in brief: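 Multiplexed with Caspase-Glo 3/7 in CHO-K1 cells, this counter screen added CellTiter-Fluor after 16hr of compound exposure and recorded fluorescence 1hr later.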
In general terms: qHTS replaces the single test concentration by a dilution series.

Assay [2] in a line: Caspase-3/7 induction in CHO-K1 cells by small molecules, qHTS assay (AID 1346980). Also: nearly all actives have a fitted effect of over 15% in size. The method in brief: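 Wild-type CHO-K1 cells exposed to compounds for 17hr at 37 C, 5% CO2. Caspase-3/7 activity then measured by Caspase-Glo 3/7 luminescence after 30min at room temperature.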
Assay [3] has as its target Nuclear receptor subfamily 1 group I member 2 (Homo sapiens) (UniProt O75469). The experiment in a line: Human pregnane X receptor (PXR) small molecule agonists, qHTS assay (AID 1346982). Also: nearly all actives have a fitted effect of over 35% in size. Also: potency is read from the fitted curve at half-maximal effect. The method in brief:
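Cells: HepG2 stably carrying PXR-Luc. Medium held 5% charcoal-stripped FBS. Compounds in DMSO added after 5 hr plating, incubated 24 hr, then luminescence quantified with ONE-Glo.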

The target of assay [4] is Acetylcholinesterase (Homo sapiens) (UniProt P22303). Description: Acetylcholinesterase (AChE) small molecule antagonists: colormetric cell-based qHTS assay (AID 1347395; calls by dose curve; also: nearly all actives have a fitted effect of over 30% in size; also: potency is read from the fitted curve at half-maximal effect). The method in brief:
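In this cell-based qHTS, attached SH-SY5Y cells were treated with test chemicals for 30 min, after which acetylthiocholine hydrolysis was followed by DTNB colour development over 90 min at 37 C.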

The target is the same in assay [5]. The experiment in a line: Acetylcholinesterase (AChE) small molecule antagonists: enzyme-based qHTS assay (AID 1347397; calls by dose curve; also: nearly all actives have a fitted effect of over 55% in size). The note with it: Potency: AChE enzyme activity inhibition. In outline:
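Colorimetric DTNB read-out of thiocholine released from acetylthiocholine by recombinant human AChE (50 mU/mL as dispensed). Compounds were preincubated 30 min at RT before substrate/DTNB addition, with a 10 min RT reaction.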

Assay [6] has the same target. The experiment in a line: Acetylcholinesterase (AChE) small molecule antagonists: enzyme-based qHTS assay with human liver microsomes (AID 1347399; calls by dose curve; also: nearly all actives have a fitted effect of over 60% in size). Particulars: Potency: qHTS inhibition. In outline:
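Recombinant human AChE (50 mU/mL in the enzyme mix) and human liver microsomes (0.25 mg/mL final) were preincubated with compound and NADPH (0.25 mg/mL final) for 30 min at 37 C. Acetylthiocholine/DTNB was then added; thiocholine was read colorimetrically after 10 min at room temperature.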

Assay [7] deals with Cytochrome P450 2D6 (Homo sapiens) (UniProt P10635). The experiment in a line: Cytochrome P450 Family 2 Subfamily D Member 6 (CYP2D6) small molecule antagonists: luciferase reporter qHTS assay (AID 1671196). Also: nearly all actives have a fitted effect of over 50% in size. Also: potency is read from the fitted curve at half-maximal effect. The method in brief:
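Enzyme and proluciferin substrate were first combined with test chemical for 10 min at room temperature. Adding NADPH regeneration solution started a 1 h reaction, stopped with luciferin detection reagent and read by luminescence 20 min later.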
In general terms: A reporter such as luciferase makes a cellular process visible.

The target of assay [8] is Cytochrome P450 2C19 (Homo sapiens) (UniProt P33261). Description: Cytochrome P450 Family 2 Subfamily C Member 19 (CYP2C19) small molecule antagonists: luciferase reporter qHTS assay (AID 1671197). Also: nearly all actives have a fitted effect of over 65% in size. Also: potency is read from the fitted curve at half-maximal effect. In outline: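 First, compounds are pinned into enzyme-substrate mix and held 10 min at room temperature. Second, NADPH regeneration solution is added and plates incubate 1 h at 37C. Third, detection reagent is added and luminescence read after 20 min.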
Chain of Cytochrome P450 2C19 (Homo sapiens) (P33261 whole entry, looked up): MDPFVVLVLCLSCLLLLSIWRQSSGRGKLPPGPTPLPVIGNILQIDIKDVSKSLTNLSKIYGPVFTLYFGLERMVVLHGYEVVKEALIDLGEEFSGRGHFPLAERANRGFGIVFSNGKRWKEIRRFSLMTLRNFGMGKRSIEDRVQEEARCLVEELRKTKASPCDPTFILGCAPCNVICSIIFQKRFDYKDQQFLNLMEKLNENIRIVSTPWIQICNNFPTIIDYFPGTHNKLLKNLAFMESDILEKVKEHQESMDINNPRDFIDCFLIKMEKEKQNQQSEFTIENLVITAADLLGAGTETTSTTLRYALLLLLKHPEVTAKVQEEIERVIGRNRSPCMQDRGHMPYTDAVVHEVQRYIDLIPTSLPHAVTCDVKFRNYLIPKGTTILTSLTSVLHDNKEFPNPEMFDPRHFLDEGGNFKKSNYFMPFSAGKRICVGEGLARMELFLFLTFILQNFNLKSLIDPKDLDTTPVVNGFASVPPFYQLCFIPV

Assay [9] deals with Cytochrome P450 2C9 (Homo sapiens) (UniProt P11712). Description: Cytochrome P450 Family 2 Subfamily C Member 9 (CYP2C9) small molecule antagonists: luciferase reporter qHTS assay (AID 1671198). Also: nearly all actives have a fitted effect of over 50% in size. Also: potency is read from the fitted curve at half-maximal effect. The method in brief: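 P450-Glo proluciferin substrate with CYP2C9 enzyme; 10 min RT preincubation, then NADPH regeneration 1 h at 37C; luciferin detection reagent 20 min RT, luminescence in relative luminescence units.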
Chain of Cytochrome P450 2C9 (Homo sapiens) (P11712 whole entry, looked up): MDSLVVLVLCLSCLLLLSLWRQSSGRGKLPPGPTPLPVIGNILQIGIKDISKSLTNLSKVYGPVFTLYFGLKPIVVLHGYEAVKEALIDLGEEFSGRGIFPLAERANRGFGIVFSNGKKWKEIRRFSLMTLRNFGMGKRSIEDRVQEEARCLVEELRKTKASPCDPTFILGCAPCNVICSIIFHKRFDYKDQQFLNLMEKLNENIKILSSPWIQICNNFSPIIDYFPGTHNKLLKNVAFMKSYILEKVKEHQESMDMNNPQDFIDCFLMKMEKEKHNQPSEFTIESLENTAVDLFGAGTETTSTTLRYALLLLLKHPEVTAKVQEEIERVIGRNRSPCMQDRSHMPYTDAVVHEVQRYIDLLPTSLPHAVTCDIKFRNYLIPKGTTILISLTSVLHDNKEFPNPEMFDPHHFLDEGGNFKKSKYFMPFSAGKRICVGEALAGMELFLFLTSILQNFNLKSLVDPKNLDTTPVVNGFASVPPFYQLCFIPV

Assay [10] deals with Cytochrome P450 1A2 (Homo sapiens) (UniProt P05177). Description: Cytochrome P450 Family 1 Subfamily A Member 2 (CYP1A2) small molecule antagonists: luciferase reporter qHTS assay (AID 1671199). Also: nearly all actives have a fitted effect of over 50% in size. Also: potency is read from the fitted curve at half-maximal effect. The method in brief: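 Compounds were incubated with CYP1A2 and a luminogenic proluciferin substrate for 10 min at room temperature before the reaction was started with NADPH regeneration solution. After 1 h, detection reagent was added and light output, proportional to CYP activity, was recorded.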
Chain of Cytochrome P450 1A2 (Homo sapiens) (P05177 whole entry, looked up): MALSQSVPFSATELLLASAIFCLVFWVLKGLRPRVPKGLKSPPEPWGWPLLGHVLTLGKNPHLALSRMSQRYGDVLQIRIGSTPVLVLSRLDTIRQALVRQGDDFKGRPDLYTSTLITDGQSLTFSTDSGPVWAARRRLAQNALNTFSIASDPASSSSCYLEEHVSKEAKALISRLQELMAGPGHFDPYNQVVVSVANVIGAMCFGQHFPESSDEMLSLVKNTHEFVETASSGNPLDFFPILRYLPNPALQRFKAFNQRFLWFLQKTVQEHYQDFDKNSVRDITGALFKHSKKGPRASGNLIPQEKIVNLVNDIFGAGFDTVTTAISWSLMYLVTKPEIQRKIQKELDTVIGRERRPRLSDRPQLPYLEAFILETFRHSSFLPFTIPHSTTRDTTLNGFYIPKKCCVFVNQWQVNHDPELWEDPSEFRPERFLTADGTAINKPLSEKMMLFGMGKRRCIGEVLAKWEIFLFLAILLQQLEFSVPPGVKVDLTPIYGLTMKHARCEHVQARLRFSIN

The target in assay [11] is Voltage-gated inwardly rectifying potassium channel KCNH2 (Homo sapiens) (UniProt Q12809). Description: Human Ether-a-go-go-Related Gene (hERG) channel small molecule antagonists: fluorescence cell-based qHTS assay (AID 1671200). Also: nearly all actives have a fitted effect of over 50% in size. Also: potency is read from the fitted curve at half-maximal effect. In outline:
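Cell line hERG-U2OS; dye FluxOR II, 1 h RT dark; Tl+ stimulus; ex 480/em 540 nm, read each second for 2 min.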

The target of assay [12] is Cytochrome P450 3A4 (Homo sapiens) (UniProt P08684). Description: Cytochrome P450 Family 3 Subfamily A Member 4 (CYP3A4) small molecule antagonists: luciferase reporter qHTS assay (AID 1671201). Also: nearly all actives have a fitted effect of over 50% in size. Also: potency is read from the fitted curve at half-maximal effect. In outline: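 Room-temperature assay throughout: 10 min compound–enzyme/substrate preincubation, 1 h reaction after NADPH regeneration solution, 20 min detection. Luciferin formed from proluciferin substrate is quantified by luminescence.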
Chain of Cytochrome P450 3A4 (Homo sapiens) (P08684 whole entry, looked up): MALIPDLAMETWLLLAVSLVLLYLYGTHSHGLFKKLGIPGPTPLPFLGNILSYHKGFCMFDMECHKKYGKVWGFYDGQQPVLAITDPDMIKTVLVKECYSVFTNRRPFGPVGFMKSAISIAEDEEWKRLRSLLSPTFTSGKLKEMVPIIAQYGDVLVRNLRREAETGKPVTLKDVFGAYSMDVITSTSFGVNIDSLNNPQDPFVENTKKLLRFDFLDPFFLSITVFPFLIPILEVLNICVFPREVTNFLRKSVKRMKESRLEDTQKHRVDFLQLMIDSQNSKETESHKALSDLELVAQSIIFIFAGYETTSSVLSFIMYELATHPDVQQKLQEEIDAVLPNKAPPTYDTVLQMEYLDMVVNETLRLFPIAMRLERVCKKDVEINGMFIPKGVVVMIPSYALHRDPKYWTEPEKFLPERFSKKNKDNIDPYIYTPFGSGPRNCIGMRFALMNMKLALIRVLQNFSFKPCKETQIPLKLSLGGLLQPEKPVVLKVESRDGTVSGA

Assay [13] has as its target Acetylcholinesterase (Homo sapiens) (UniProt P22303). Description: Acetylcholinesterase (AChE) small molecule antagonists: fluorescence cell-based qHTS assay (AID 1347398; calls by dose curve; also: nearly all actives have a fitted effect of over 50% in size; also: potency is read from the fitted curve at half-maximal effect). Particulars: Potency: AChE activity. The method in brief: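 SH-SY5Y, 2,000 cells/well, attached overnight; cmpd 30 min 37 C; acetylthiocholine/Thiolite Green cocktail 40 min RT; fluorescence Ex/Em 490/520 nm.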

Assay [14] deals with Nuclear receptor subfamily 1 group I member 2 (Rattus norvegicus) (UniProt Q9R1A7). The experiment in a line: Rat pregnane X receptor (rPXR) activation by small molecules, qHTS assay (AID 1346983). Also: nearly all actives have a fitted effect of over 20% in size. Particulars: rPXR luciferase reporter cells, One-Glo luminescence, 24 h; max activation: active compounds read high. In outline: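 Cell-based rPXR activation assay: rPXR cells, 2,000 per well, rested 5hr at 37 C, then exposed to compounds in DMSO for 24 hr at 37 C. Luciferase activity read by One-Glo luminescence after 30 min at room temperature.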

Assay [15] can be described thus: Caspase-3/7 induction in HepG2 cells by small molecules, qHTS cell viability counter screen (AID 1346981). Also: nearly all actives have a fitted effect of over 30% in size. Also: potency is read from the fitted curve at half-maximal effect. In outline:
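Cell viability is measured as a cytotoxicity counter screen alongside the Caspase-Glo 3/7 readout in identical wells. Wild-type HepG2 cells are treated with test compounds for 16 hr at 37 C before CellTiter-Fluor addition and a 1-hr incubation.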

The target in assay [16] is Nuclear receptor subfamily 1 group I member 2 (Homo sapiens) (UniProt O75469). The experiment in a line: CYP3A4 induction through human pregnane X receptor (PXR) by small molecules, qHTS assay (AID 1346984). Also: nearly all actives have a fitted effect of over 40% in size. The method in brief:
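Quantitative HTS in DPX-2 cells, i.e. HepG2 transfected with PXR response element and CYP3A4-promoter luciferase. Compounds in DMSO incubated 24hr at 37C; then P450-Glo CYP3A4 substrate, 3uM final, 3hr; One-Glo luminescence.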

Assay [17] has the same target. Description: Human pregnane X receptor (PXR) activation by small molecules, qHTS assay (AID 1346985). Also: nearly all actives have a fitted effect of over 40% in size. The method in brief: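 DPX-2 cells (HepG2 co-transfected with a PXR response element and a CYP3A4-promoter luciferase construct) were seeded at 2,000 per well, rested 5 hr at 37C, then exposed to DMSO-dissolved compounds for 24 hr. Activation was read as luciferase luminescence.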
% is scaled to controls: 0 for no effect and ±100 for the full control effect.

Chain of Nuclear receptor subfamily 1 group I member 2 (Homo sapiens) (O75469 whole entry, looked up): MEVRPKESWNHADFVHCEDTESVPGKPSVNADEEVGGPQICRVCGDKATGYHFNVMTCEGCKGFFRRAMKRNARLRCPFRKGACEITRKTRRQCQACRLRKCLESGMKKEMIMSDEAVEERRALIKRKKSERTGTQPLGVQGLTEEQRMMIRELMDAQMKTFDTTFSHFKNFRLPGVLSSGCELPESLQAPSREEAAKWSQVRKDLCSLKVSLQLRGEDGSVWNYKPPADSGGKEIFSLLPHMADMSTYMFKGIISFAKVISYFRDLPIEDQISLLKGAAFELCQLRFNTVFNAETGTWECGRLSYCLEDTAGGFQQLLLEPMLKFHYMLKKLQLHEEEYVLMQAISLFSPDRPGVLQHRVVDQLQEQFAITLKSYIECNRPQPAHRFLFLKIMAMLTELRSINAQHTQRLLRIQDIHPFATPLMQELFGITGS
Chain of Acetylcholinesterase (Homo sapiens) (P22303 whole entry, looked up): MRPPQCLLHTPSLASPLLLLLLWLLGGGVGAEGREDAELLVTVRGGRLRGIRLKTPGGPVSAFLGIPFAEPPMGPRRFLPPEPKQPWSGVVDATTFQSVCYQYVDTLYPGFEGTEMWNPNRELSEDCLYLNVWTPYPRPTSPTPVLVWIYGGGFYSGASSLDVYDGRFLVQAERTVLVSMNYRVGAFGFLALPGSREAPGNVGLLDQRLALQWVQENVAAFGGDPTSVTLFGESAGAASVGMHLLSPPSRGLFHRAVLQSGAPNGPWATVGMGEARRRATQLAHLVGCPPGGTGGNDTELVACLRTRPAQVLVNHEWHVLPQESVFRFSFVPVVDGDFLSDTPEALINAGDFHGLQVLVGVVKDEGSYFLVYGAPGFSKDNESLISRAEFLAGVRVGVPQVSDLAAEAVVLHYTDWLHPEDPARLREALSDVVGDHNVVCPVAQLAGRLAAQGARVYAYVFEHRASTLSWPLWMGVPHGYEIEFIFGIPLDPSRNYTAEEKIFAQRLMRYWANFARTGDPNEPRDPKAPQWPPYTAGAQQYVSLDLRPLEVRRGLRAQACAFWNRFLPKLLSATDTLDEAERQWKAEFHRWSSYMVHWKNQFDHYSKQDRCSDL
Chain of Voltage-gated inwardly rectifying potassium channel KCNH2 (Homo sapiens) (Q12809 whole entry, looked up): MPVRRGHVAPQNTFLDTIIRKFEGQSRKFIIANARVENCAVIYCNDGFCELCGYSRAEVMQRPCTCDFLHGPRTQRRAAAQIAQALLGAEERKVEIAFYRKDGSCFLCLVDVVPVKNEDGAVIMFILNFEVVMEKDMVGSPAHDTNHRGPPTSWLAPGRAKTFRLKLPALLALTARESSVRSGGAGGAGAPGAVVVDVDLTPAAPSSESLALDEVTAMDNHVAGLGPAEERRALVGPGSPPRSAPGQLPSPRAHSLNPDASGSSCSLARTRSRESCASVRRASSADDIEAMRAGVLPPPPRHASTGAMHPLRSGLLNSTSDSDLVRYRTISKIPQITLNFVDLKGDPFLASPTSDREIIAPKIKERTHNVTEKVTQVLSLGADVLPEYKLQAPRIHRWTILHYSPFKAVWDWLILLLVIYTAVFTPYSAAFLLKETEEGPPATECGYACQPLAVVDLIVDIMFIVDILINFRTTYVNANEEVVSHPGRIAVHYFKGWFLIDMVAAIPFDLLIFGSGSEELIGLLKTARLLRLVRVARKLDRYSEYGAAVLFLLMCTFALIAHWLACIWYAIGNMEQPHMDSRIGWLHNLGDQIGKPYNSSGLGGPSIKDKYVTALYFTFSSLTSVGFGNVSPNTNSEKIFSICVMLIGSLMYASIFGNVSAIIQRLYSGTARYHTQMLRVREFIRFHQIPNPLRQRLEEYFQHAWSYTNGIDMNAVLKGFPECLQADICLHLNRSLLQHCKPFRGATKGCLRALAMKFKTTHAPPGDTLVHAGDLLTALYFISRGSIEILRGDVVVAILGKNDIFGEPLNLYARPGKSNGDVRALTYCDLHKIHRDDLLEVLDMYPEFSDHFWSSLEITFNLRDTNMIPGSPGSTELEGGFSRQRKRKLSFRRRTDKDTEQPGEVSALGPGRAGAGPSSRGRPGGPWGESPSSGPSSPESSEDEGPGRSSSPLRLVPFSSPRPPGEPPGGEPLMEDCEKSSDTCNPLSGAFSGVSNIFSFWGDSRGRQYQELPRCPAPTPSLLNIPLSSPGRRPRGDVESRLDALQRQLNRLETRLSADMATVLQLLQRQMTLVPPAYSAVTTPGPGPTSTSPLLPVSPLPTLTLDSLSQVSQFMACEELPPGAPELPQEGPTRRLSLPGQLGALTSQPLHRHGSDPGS
Chain of Cytochrome P450 2D6 (Homo sapiens) (P10635 whole entry, looked up): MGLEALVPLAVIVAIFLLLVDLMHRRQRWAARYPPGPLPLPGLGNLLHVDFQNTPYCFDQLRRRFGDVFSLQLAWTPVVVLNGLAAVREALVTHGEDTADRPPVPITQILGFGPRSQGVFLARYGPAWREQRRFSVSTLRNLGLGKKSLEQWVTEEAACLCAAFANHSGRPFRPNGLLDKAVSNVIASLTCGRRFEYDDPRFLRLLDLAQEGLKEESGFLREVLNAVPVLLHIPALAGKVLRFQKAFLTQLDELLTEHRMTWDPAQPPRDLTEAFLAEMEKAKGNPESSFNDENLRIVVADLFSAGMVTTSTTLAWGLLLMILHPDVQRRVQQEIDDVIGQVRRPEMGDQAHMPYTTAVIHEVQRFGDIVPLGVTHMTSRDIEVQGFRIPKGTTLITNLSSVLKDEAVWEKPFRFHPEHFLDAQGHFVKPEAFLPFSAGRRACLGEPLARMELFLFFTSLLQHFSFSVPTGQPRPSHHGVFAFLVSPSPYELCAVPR

As to `CNC(C)Cc1ccc2c(c1)OCO2` (centres undefined), the Potency result in assay [1], in assay [2], in assay [3], in assay [4], in [5] and in [6] was “inactive” throughout. Further, the Potency entry in assay [8], in assay [9], in assay [10], in [11] and in assay [12] was “inactive” each time. The Potency in [7] is 0.491 µM (active).
`CC(C)(C)C(O)C(Oc1ccc(-c2ccccc2)cc1)n1cncn1` (centres undefined): the Potency is 61.1 µM (active) in [1], 19.3 µM (active) in assay [3], 10 µM (active) in assay [9] and 0.448 µM (active) in assay [12]. Besides, the Potency result in [2], in [4], in assay [5], in assay [13], in [6] and in [11] was “inactive” throughout.
Regarding `Oc1ccccc1Br`, the Potency entry in [1], in assay [2], in [3], in [4], in [5] and in assay [13] was “inactive” in each case. Further, the Potency result in assay [6], in assay [7], in assay [8], in assay [9], in assay [10] and in assay [11] was “inactive” throughout. Also, the Potency entry in [12] is “inactive”.
Turning to `C[C@]12CC[C@H](O)C[C@H]1CC[C@@H]1[C@@H]2C[C@@H](O)[C@]2(C)[C@@H](C3=CC(=O)OC3)CC[C@]12O`, the Potency entry in assay [1], in assay [2], in assay [4], in [5], in assay [13] and in assay [6] was “inactive” throughout. For the same molecule, the Potency entry in assay [7], in assay [8], in assay [9], in assay [11] and in assay [12] was “inactive” throughout. Moreover, the Potency in assay [3] is 2.17 µM (active).
Take `Cc1c(Cl)c(=O)oc2cc(OP(=O)(OCCCl)OCCCl)ccc12`: the max activation in assay [14] was 8.02%.
`CC(C)C1CCC(Cc2ccc(Cl)cc2)C1(O)Cn1cncn1` (centres undefined): the Potency result in [2], in [4] and in [5] was “inactive” throughout. The Potency in [15] was 60.5 µM (active); in assay [3], 21.5 µM (active); in assay [7], 22.2 µM (active); in assay [8] it was 0.353 µM (active); in assay [9], 0.789 µM (active); in assay [10], 31.4 µM (active). For the same molecule, the Potency in [11] was 34.3 µM (active); in assay [12], 0.0498 µM (active).
Consider `C[C@H]1CC[C@@H]2[C@@H](C)[C@H]3[C@H](C[C@H]4[C@@H]5CC=C6CC(O[C@@H]7O[C@H](CO)[C@H](O)[C@H](O[C@@H]8O[C@H](CO)[C@@H](O)[C@H](O)[C@H]8O)[C@H]7O[C@H]7O[C@@H](C)[C@H](O)[C@@H](O)[C@H]7O)CC[C@]6(C)[C@H]5CC[C@]34C)N2C1` (some centres undefined), for which the Potency entry in assay [2], in assay [16], in [17], in assay [5], in assay [6] and in assay [8] was “inactive” in each case. Moreover, the Potency entry in assay [9], in [11] and in assay [12] was “inactive” each time. Besides, the Potency in assay [15] is 31.6 µM (active); in assay [4] it was 26 µM (active); in assay [13], 2.92 µM (active). Besides, the max activation in assay [14] was -11.8%.
Regarding `CC1(C)C(/C=C(\Cl)C(F)(F)F)C1C(=O)OC(C#N)c1cccc(Oc2ccccc2)c1` (centres undefined), the Potency entry in [2], in assay [15], in assay [4], in [5], in assay [6] and in [7] was “inactive” throughout. For the same molecule, the Potency result in [11] and in [12] was “inactive” each time. Besides, the results for the Potency in assay [3], in assay [8] and in [9] were 1.96 µM (active), 8.09 µM (active) and 8.09 µM (active), respectively.
Take `O=C(CCCN1CCC2(CC1)C(=O)NCN2c1ccccc1)c1ccc(F)cc1`: the Potency result in assay [2], in assay [4], in [5], in assay [8], in assay [9] and in [10] was “inactive” each time. For the same molecule, the Potency entry in assay [12] is “inactive”. Further, the Potency in [15] is 7.5 µM (active); in assay [3], 4.22 µM (active); in assay [7] it was 0.977 µM (active); in [11], 1.2 µM (active).
